Screening results as filed in PubChem BioAssay.
TDP1 cell CPT – growth inhibition of DT40 Tdp1-/-;hTDP1 cells with camptothecin (screen for TDP1 inhibitors); chicken DT40 Tdp1-/-;hTDP1 cells + 20 nM CPT, ATP luminescence, 48 h; hit rate 12% among 420,000; Potency, µM (top dose mostly 46.2 µM), for inactives: at the top dose activity change, negative = growth inhibition, actives largely listed as inhibitors; note: nearly all actives have a fitted effect of over 55% in size
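Chicken DT40 Tdp1-/- cells stably complemented with human TDP1 were seeded at 400 cells/well in medium containing 20 nM camptothecin, exposed to pin-transferred compounds, and grown at 37 °C for at least 48 hr. Viability was read as ATP luminescence.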
KB-3-1 tox – KB-3-1 parental cell cytotoxicity. KB-3-1 viability, CellTiter-Glo ATP luminescence, 72 h. Potency, µM (titrated, usually from 46.1 µM), usual class: cytotoxic. hit rate 1.4% among 400,000. AID 1347075; note: nearly all actives have a fitted effect of over 60% in size
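KB-3-1 cells, DMEM (no phenol red) + 10% FBS; compound by pin transfer, 72 h, 37 °C. Readout: CellTiter-Glo luminescence after 10 min. Data normalized, curve-fitted.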
HT1080-NT tox – kills 2HG-producing HT-1080-NT fibrosarcoma cells; AID 686970; hit rate 1.6% among 360,000; HT-1080-NT fibrosarcoma viability, CellTiter-Glo ATP luminescence, 48 h; Potency, µM (series often up to 46.1 µM), inactives show top-dose activity, negative = less viability, actives largely listed as cytotoxic;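 note: NT is the 2HG producing partner of a matched IDH1 knockdown line; 0% = DMSO-treated cells and -100% = media-only wells without cells; nearly all actives have a fitted effect of over 55% in size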
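Fibrosarcoma NT cells, 750 per well in 5% FBS RPMI, were exposed to compound for 48 hours. Viability: CellTiter-Glo luminescence.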
KB-V1 MDR tox – kills drug-selected multidrug resistant KB-V1 cells; KB-V1 MDR cells viability, CellTiter-Glo, 72 h; hit rate 3.4% among 400,000; Potency, µM (highest dose often 46.1 µM), usual class: cytotoxic; note: nearly all actives have a fitted effect of over 60% in size
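In this primary screen, KB-V1 cells overexpressing P-gp are incubated with library compounds (lowest to highest concentration) for 72 h at 37 degrees C before a luminescent ATP viability read.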
HT1080 IDH1KD tx – kills HT-1080 cells with IDH1 knockdown | HT-1080 IDH1 knockdown viability, ATP luminescence, 48 h | Potency, µM (top dose mostly 46.1 µM), without a hit: at the highest dose activity, negative = toxicity, hits mostly cytotoxic | hit rate 2% among 360,000;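 note: 0% = DMSO wells and -100% = cell-free medium wells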
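HT-1080-IDH1KD cells (IDH1 knocked down), 750/well in RPMI with 5% FBS, treated with compound 48 h at 37 degrees C. Viability by CellTiter-Glo luminescence, normalised to DMSO and no-cell wells; concentration-response curves classed.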
TDP1 cell noCPT – qHTS for Inhibitors of human tyrosyl-DNA phosphodiesterase 1 (TDP1): qHTS in cells in absence of CPT; DT40 Tdp1-/- hTDP1 cells, no CPT, ATP luminescence, 48 h; Potency, µM (doses to about 46.2 µM), for the others: top-dose activity change, negative = growth inhibition, usual class: inhibitors; hit rate 15% among 420,000; note: nearly all actives have a fitted effect of over 55% in size
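DT40 Tdp1-/-;hTDP1 cells, no CPT (DMSO vehicle only), 400 cells/well; compounds pin-transferred; ≥48 hr, 37 °C; CellTiter-Glo 30 min RT dark, luminescence read.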
The depositor's hits bear a star; i = inactive; ? = inconclusive; / = no result given; [ ] = remark or other dose. The list is not random: actives were taken first. Their share in the collection is about 19%. Calls come from the whole dose curve; as a rule, active = well fitted curve in the direction sought with a large enough effect; inconclusive = small, poorly fitted or top-dose-only effect, or another doubt; inactive = no such curve, though single readings can be large; an effect the other way counts as inactive or inconclusive. Unless noted, % is set by controls: 0 for no effect and ±100 for the full control effect; potency is the fitted concentration of half-maximal effect.

SMILES	TDP1 cell CPT	KB-3-1 tox	HT1080-NT tox	KB-V1 MDR tox	HT1080 IDH1KD tx	TDP1 cell noCPT
CON(C)C(=O)C[C@@H]1C[C@H](OC(=O)c2ccc([N+](=O)[O-])cc2)CN1C(=O)OC(C)(C)C	-21.1%	i	-4.8%	i	-0.9%	?
C/C(=N\NC(=S)NCc1ccccc1)c1ccc2ccccc2c1	6.51µM*	i	-0.3%	?	-8.1%	7.31µM*
CCOc1ccc2c(c1)C(C)=CC(C)(C)N2S(=O)(=O)c1ccc(C)cc1	?	2.06µM*	1.3µM*	5.8µM*	1.84µM*	6.51µM*
CC(C(=O)NC(C)(C)C)n1c(-c2ccc3c(c2)OCO3)nc2ccccc21 (stereo not drawn)	?	i	5.5%	i	-3.1%	-26.6%
Cc1ccc2c(=O)cc(C(=O)Nc3c(C)n(C)n(-c4ccccc4)c3=O)oc2c1C	1.6%	i	/	i	/	-6.2%
CCCCCCCNC(=O)C1(CC2CC(c3ccccc3)=NO2)CCN(C(=O)OC(C)(C)C)CC1 (stereo not drawn)	?	i	4.4%	i	13.0%	18.4µM*
O=C(C(=O)N1CCN(c2cccc(Cl)c2)CC1)N1CCCCC1	16.7%	i	18.9%	i	-16.2%	-20.8%
O=C(Nc1cccc(C(F)(F)F)c1)Nc1ccc2snnc2c1	3.66µM*	?	/	?	/	5.17µM*
CCC(CC)C(=O)NCc1ccc2c(c1)cc(C)n2C	10.3µM*	i	?	i	-17.5%	?
CCOC(=O)c1c(S(=O)(=O)N2CCCC(C(=O)N3CCN(c4cc(C)ccc4C)CC3)C2)c(C)n(C)c1C (stereo not drawn)	8.2µM*	i	/	?	/	9.2µM*
Cc1nn(C(=O)c2ccccc2)c(C)c1Sc1ccc(Cl)cc1	?	?	/	7.31µM*	/	8.2µM*
O=C(C1CCN(c2ncnc3c2nc2n3CCCCC2)CC1)N1CCN(c2ccc(Cl)cc2)CC1	10.4%	/	/	/	/	-2.2%
CCOC(=O)N1CCN(S(=O)(=O)N2CCCC(C(=O)NCc3cc(Br)ccc3OC)C2)CC1 (stereo not drawn)	18.4µM*	i	-10.7%	i	-6.2%	13µM*
Cc1cccc(Cn2c(SCc3ccc(C(=O)N4CCCCCC4)cc3)nc3ccncc32)c1	-122.2%	/	/	/	/	?
COc1nc(NC(C)(C)C)nc(Oc2ccc(=O)n(-c3ccccc3)n2)n1	-20.2%	i	0.7%	20.6µM*	-10.5%	-25.2%
CCc1nnc(NC(=O)Cc2ccc(OC)cc2)s1	11.4%	i	26.4%	i	9.8%	-3.6%
Cc1ccc(S(=O)(=O)NCCc2nc3ccccc3[nH]2)cc1	-106.4%	i	-0.6%	i	2.6%	-35.1%
O=C(O)CCSCCCN1C(=O)c2cccc3cccc(c23)C1=O	-6.8%	i	-2.4%	i	1.5%	-6.5%
O=C(N/N=C/c1cc([N+](=O)[O-])ccc1O)c1cccc(N2CCCC2=O)c1	14.6µM*	?	?	i	?	10.3µM*
COc1ccc(-c2cc(C(F)(F)F)n3nc(C(=O)Nc4cccc(Cl)c4C)cc3n2)cc1	-17.4%	?	/	i	/	-17.0%
CC(=O)c1ccc(N2CCN(C(=O)C3CCCN(c4ncnc5c4nc4n5CCCCC4)C3)CC2)cc1 (stereo not drawn)	14.6µM*	i	-1.0%	i	4.7%	14.6µM*
COCCn1c(SCc2ccc(C(=O)OC)o2)nnc1-c1c[nH]c2ccccc12	-20.2%	i	26.8%	?	4.6%	?
COc1ccc(C(C(=O)NCc2ccccc2)n2c(-c3ccccn3)nc3ccccc32)cc1 (stereo not drawn)	16.4µM*	?	?	?	?	?
O=C(Nc1ccccc1N1CCOCC1)c1cc(-c2ccncc2)nc2ccccc12	11.6µM*	i	-25.6%	18.4µM*	-26.3%	11.6µM*
O=C(N/N=C/c1cc([N+](=O)[O-])ccc1O)C(O)(c1ccccc1)c1ccccc1	?	?	-15.9%	i	?	16.4µM*
SMILES	TDP1 cell CPT	KB-3-1 tox	HT1080-NT tox	KB-V1 MDR tox	HT1080 IDH1KD tx	TDP1 cell noCPT
CC(Oc1ccccc1Cl)C(=O)Nc1ccc(S(=O)(=O)N2CCCC2)cc1 (stereo not drawn)	?	i	-13.6%	?	-15.6%	?
O=C(O)c1ccccc1NS(=O)(=O)c1cccc(-n2sc3ccccc3c2=O)c1	14.6µM*	i	-5.3%	?	?	8.2µM*
COc1ccc2[nH]c(C(=O)N/N=C/c3ccc(OC)c(O)c3)cc2c1	1.16µM*	6.51µM*	0.581µM*	9.2µM*	1.16µM*	1.3µM*
O=C(Nc1nc2c(s1)CN(Cc1ccccc1)CC2)c1cccc(S(=O)(=O)N2CCc3ccccc32)c1	?	?	-0.8%	6.51µM*	-21.7%	?
Cc1cccc(Cc2c(C)nc3nc(SCC(=O)NCc4ccccc4)nn3c2C)c1	20.6µM*	14.6µM*	/	i	/	?
CC1(C(=O)NS(=O)(=O)c2ccccc2Cl)CCN1C(=O)C1CCCCC1 (stereo not drawn)	2.5%	i	13.3%	i	16.9%	-11.3%
COc1c(OC)c2occc2c2oc(=O)ccc12	-26.8%	/	/	/	/	-11.9%
CCOC(=O)c1nn(-c2ccccc2Cl)c(=O)cc1OCC(=O)Nc1cccc(OC)c1	-2.3%	i	0.7%	i	-1.6%	-20.3%
CCOC(=O)c1cc2c(=O)n3ccccc3nc2n(CC2CCCO2)c1=NC(=O)/C=C/c1ccccc1 (stereo not drawn)	?	?	1.0%	?	-13.9%	14.6µM*
O=C1[C@@H]2Cc3c([nH]c4ccccc34)C(c3cccc(Br)c3)N2C(=O)CN1C1CCN(Cc2ccccc2)CC1 (stereo partly drawn)	?	?	?	i	23.1µM*	20.6µM*
COc1ccc(-c2nc3ccccn3c2Cl)cc1	?	?	?	i	?	-17.1%
COCCCN(CC(=O)Nc1ccc(N2CCOCC2)cc1)S(=O)(=O)c1ccc(Cl)cc1	?	i	2.8%	?	6.0%	?
c1cc2c3c(cccc3c1)NC1(CCCC1)N2	?	i	-7.2%	i	-4.2%	-27.9%
O=C(Nc1ccc(Br)cc1)N1CCC(CN2CCCC2)CC1	?	/	/	/	/	-13.1%
O=C(c1ccc(COc2ccc3ccccc3c2)o1)N1N=C(C(F)F)CC1(O)C(F)F (stereo not drawn)	?	i	?	?	?	20.6µM*
CCOC(=O)C1=CCN(Cc2ccccc2)CC1	40.8%	i	19.2%	?	8.8%	-0.4%
CCN(CC)CCSc1c(C(C)C)cnc2c1c(=O)n(C)c(=O)n2C	4.3%	/	/	/	/	-1.6%
